Reference: PubChem BioAssay AID431 (Sanford-Burnham Center for Chemical Genomics, 2006)
Hit rate of the full screen: of about 63,000 compounds, about 1,100 (1.7%) were called active. The entries come from a sample that favours actives as a whole. Entries with a potency or affinity are not part of this list. A number with no mark means an inactive call.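 Rule for the calls: active = compounds whose percent cytotoxicity in the single-dose primary screen, scaled between solvent and toxic-drug controls, exceeds 50; inactive = the rest.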

assay: cytotoxicity in KRAS-transformed pancreatic duct cells, primary screen, cell-based, fluorescence, HTS (AID 431); details: HPDE-C7K KRASV12 cells, Alamar Blue viability, 48 h; at 10 µM; active compounds read high;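 note: 0% = DMSO solvent wells and 100% = doxorubicin-treated wells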

Row | Structure (SMILES) | cytotoxicity
1 | CCOc1ccc(NC(=O)CN2CCN(CC(=O)Nc3ccc4c(c3)OCCO4)CC2)cc1 | -5.7%
2 | CCOc1cccc(-c2nnc3sc(COc4ccc(Cl)cc4)nn23)c1 | 24.5%
3 | Fc1ccc(Br)cc1C1C=C(c2cccnc2)Nc2ncnn21 (configuration not stated) | 10.9%
4 | CCC(c1nnnn1C(C)(C)C)N1CCN(c2cc(Cl)ccc2C)CC1 (configuration not stated) | -6.4%
5 | COc1cc(C(=S)N2CCCCC2)ccc1OCC(=O)N1CCCC1 | -1.9%
6 | C=C(C)COc1ccc(-c2nc(N)ncc2Oc2ccc(OC)cc2)c(O)c1 | -0.9%
7 | O=C(c1ccco1)N1CCN(c2nc(C3CC3)nc3sc4c(c23)CCCC4)CC1 | 50.9% (active)
8 | Cc1cccc(CN2CCN(c3ccccn3)CC2)c1 | -9.1%
9 | CCCn1c(=O)c(C(=O)Nc2nnc(C)s2)c(O)c2ccccc21 | 62.2% (active)
10 | Cc1ccc2[nH]c3c(c2c1)CCC3=O | -12.2%
11 | O=C1c2oc3ccccc3c(=O)c2C(c2cccc(Br)c2)N1Cc1ccco1 (configuration not stated) | 5.4%
12 | Cc1ccc(C2C3=C(CC(C)(C)CC3=O)Nc3n[nH]c(C)c32)cc1 (configuration not stated) | -5.7%
13 | COCc1nc2ccccc2n1Cc1ccc(Br)cc1 | -5.7%
14 | Cc1sc2nc(SCC(=O)c3cccs3)n(Cc3ccco3)c(=O)c2c1C | 31.6%
15 | C#CC(C)(C)NC(=O)c1ccccc1OC | -11.3%
16 | Nc1nc(-c2ccc3c(c2)OCCO3)cs1 | -0.3%
17 | CCCCCc1c(C)nc(NCc2ccccc2)[nH]c1=O | 2.9%
18 | Cc1ccc(Nc2nc(N)nc(CN3CCN(C)CC3)n2)cc1C | -27.5%
19 | COc1ccccc1NC(C)=O | -2.1%
20 | CN1CCN(S(=O)C23CC4CC(CC(C4)C2)C3)CC1 (configuration not stated) | -18.9%
21 | COCCSc1nnc(NC(=O)CSCc2ccccc2)s1 | 16.5%
22 | CCn1c2ccccc2c2cc(CN3CCN(C(=O)c4ccco4)CC3)ccc21 | -16%
23 | CC1(C)Cc2c(C#N)c(N3CCOCC3)nc(Cc3ccccc3)c2CO1 | 40%
24 | CCOC(=O)c1[nH]c2ccc(C)cc2c1N=C(C)N(C)C | 70% (active)
25 | COc1ccc(OC)c(NC(=O)c2cc(-c3cc(Cl)ccc3O)n[nH]2)c1 | 1.7%

Row | Structure (SMILES) | cytotoxicity
26 | O=C(Nc1ccccc1)c1ccc(S(=O)(=O)NCc2ccco2)cc1 | -6.4%
27 | CC1Cc2ccccc2N1S(=O)(=O)c1ccc2c(c1)n(C)c(=O)c(=O)n2C (configuration not stated) | 2.9%
28 | O=C1Nc2ccccc2C12OCC(COc1ccc(Cl)cc1)O2 (configuration not stated) | 36.3%
29 | Cn1c(=O)c2c(nc(NCc3cccnc3)n2Cc2cccc(C(F)(F)F)c2)n(C)c1=O | -17.6%
30 | O=C(NC1CCCCC1)N1CCC(c2nc3ccc(Cl)cc3[nH]2)CC1 | 7.4%
31 | O=C(Nc1cc(Cl)ccc1O)c1cc2n(n1)C(C(F)(F)F)CC(c1ccc3c(c1)OCO3)N2 (configuration not stated) | -19.1%
32 | COc1ccc(C2=NOC(CN3C(=O)c4ccccc4S3(=O)=O)C2)cc1 (configuration not stated) | -0.1%
33 | CCOC(=O)c1[nH]c2ccc(F)cc2c1NC(=O)C(C)N1CCc2cc(OC)c(OC)cc2C1 (configuration not stated) | 53.6% (active)
34 | Clc1ccc(SCCn2ccnc2)cc1 | -7.6%
35 | COc1ccc(C2CC(c3cc(Br)ccc3F)n3nnnc3N2)cc1 (configuration not stated) | 1.9%
36 | Cc1ccc(-c2nnc(N3CCN(S(C)(=O)=O)CC3)c3ccccc23)cc1 | -3.8%
37 | Cc1ccccc1S(=O)(=O)Cc1ccc(C(=O)N2CCN(c3ccc(F)cc3)CC2)o1 | 3.3%
38 | COc1ccc(CCNC(=O)c2cnccn2)cc1 | -0.7%
39 | CN(C)S(=O)(=O)n1cnc(-c2ccccc2)c1-c1ccccc1 | -11.5%
40 | COc1ccc(-n2c(Cc3cccn3C)nnc2SCC(=O)Nc2ccc(Cl)cc2)cc1 | 48.9%
41 | Cc1ccc2nc(-c3ccccn3)oc2c1 | 9.5%
42 | COCCn1c(SCC#N)nnc1-c1ccccc1O | -24.2%
43 | COc1ccc2c(c1)-c1nc(NC(=O)c3cccs3)sc1CC2 | 80.1% (active)
44 | CCC(CC)C(=O)Nc1ccccc1NC(C)=O | -16%
45 | CC(O)c1ccc2c(c1)OCCOCCN(C)CCOCCO2 (configuration not stated) | -3.4%
46 | Cc1nc(NCc2ccco2)c2c3c(sc2n1)CCC3 | 52% (active)
47 | O=C(O)Cn1cnc2scc(-c3cccs3)c2c1=O | 6.1%
48 | CCOc1ccccc1NC(=O)N1CCCC1C(=O)Nc1ccc(NC(C)=O)cc1 (configuration not stated) | -3.3%
49 | COC(=O)c1ccc(-c2nc3ccc(C)cc3o2)cc1 | 54.8% (active)
50 | COC(=O)CN(c1cc(C(F)(F)F)ccc1Cl)S(C)(=O)=O | -0.9%

Row | Structure (SMILES) | cytotoxicity
51 | COc1cccc(NC(=O)COC(=O)c2cccnc2)c1 | -8.8%
52 | O=C(c1ccccc1C(=O)N1CCN(c2ccccc2F)CC1)N1CCN(c2ccccc2F)CC1 | 4%
53 | Nn1c(Nc2ccccc2)nc2sc3c(c2c1=O)CCC3 | 61.4% (active)
54 | O=C(CSc1nc(-c2ccc(F)cc2)cs1)NC(=O)NCc1ccco1 | 1%
55 | N#CC1=C(N)NC(SCC(=O)Nc2ccccc2)=C(C#N)C12CCCC2 | 0.4%
56 | CCOC(=O)c1ccc(NC(=O)CN2CCN(c3ccccc3)CC2)cc1 | -0.6%
57 | Cc1ccc2c(c1)c1ncnc(N3CCN(c4ccccc4)CC3)c1n2C | 9.4%
58 | CCC(C)(C)n1nnnc1C(c1cc2ccc(C)cc2[nH]c1=O)N(Cc1cccnc1)Cc1ccco1 (configuration not stated) | 14.1%
59 | Cn1cc(Cl)c(C(=O)Nc2cccc(Cl)c2Cl)n1 | -18.7%
60 | O=C(CSc1nc2ccccc2c(=O)n1Cc1ccco1)NCc1ccco1 | -11.8%
61 | COc1ccc(C2NC(=O)NC(C)=C2C(=O)Nc2cc(C)ccc2C)cc1OC (configuration not stated) | 1.2%
62 | COc1ccccc1-c1cc(-c2cc(Cl)ccc2O)n[nH]1 | -3.1%
63 | O=C(CSc1nc2ccccc2[nH]1)N1CCCCC1 | 0.6%
64 | Cc1cc(C2N=C(N)Nc3nc4ccccc4n32)c(C)n1-c1ccccc1Cl (configuration not stated) | 5.7%
65 | CCCCn1c(NC(=O)c2ccc(F)cc2)c(C#N)c2nc3ccccc3nc21 | 87.7% (active)
66 | O=C(O)c1cc(S(=O)(=O)N2CCCCCC2)ccc1Cl | -3.9%
67 | COC(=O)C1=C(C)n2nnnc2NC1c1ccc(Cl)cc1 (configuration not stated) | 69.3% (active)
68 | O=C1c2cccnc2C(O)N1Cc1ccc(F)cc1 (configuration not stated) | 1.3%
69 | Cc1ccc(C(=O)C(C)OC(=O)C2CC(=O)N(C3CCCCC3)C2)cc1 (configuration not stated) | -11.4%
70 | Cc1ccc(C(=O)Nc2cccc(C(=O)NCc3ccco3)c2)cc1 | 66.2% (active)
71 | Cn1c(=O)c2c(nc(SCC(=O)O)n2Cc2cccc(C(F)(F)F)c2)n(C)c1=O | -7.6%
72 | Cc1cc(C)cc(NC(=O)c2nnn(Cc3cc(C)ccc3C)c2N)c1 | 54.9% (active)
73 | O=c1[nH]c(Cc2ccccc2)nc2c1oc1ccccc12 | 10.4%
74 | O=C(OCc1nnc(-c2ccccc2)o1)c1ccc2c(c1)OCCO2 | 5.4%
75 | COc1ccc(-n2c(SCCC#N)nnc2-c2cc(Cl)ccc2OC)cc1Cl | 54.3% (active)

Row | Structure (SMILES) | cytotoxicity
76 | COCCNC(=O)CN1CCOc2ccccc21 | -4.3%
77 | N#CCCCSc1nnc(-c2ccc(Cl)cc2)n1-c1ccccc1 | -16.4%
78 | COc1cc(C2C(C#N)=C(C)NC3=C2C(=O)c2ccccc23)cc(OC)c1OC (configuration not stated) | 80.3% (active)
79 | Cn1c(=O)[nH]c(=O)c2c1nc(N1CCOCC1)n2CC(O)COc1ccccc1 (configuration not stated) | -14.2%
80 | CC(C)c1ccc(NC(=O)c2cnn(-c3ccccc3)c2NC(=O)c2ccco2)cc1 | 0.3%
81 | COc1ccc(-n2nnnc2S(=O)(=O)Cc2ccc(C(=O)O)cc2)cc1 | 2.6%
82 | CCOC(=O)c1sc(NC(=O)CSc2n[nH]c(-c3ccccc3)n2)c(C#N)c1C | -1.8%
83 | O=C(O)c1cccc(S(=O)(=O)N2CCCC2)c1 | -8.3%
84 | Cc1ccc(C(=O)CC(C(=O)O)n2cccn2)cc1 (configuration not stated) | -4.8%
85 | CSCCC(NC(=O)c1ccco1)C(=O)OC(C)C(=O)NC(=O)NC1CCCCC1 (configuration not stated) | -4.2%
86 | CCCCC(=O)Nc1cccc2c1C(=O)N(c1ccccc1)C2=O | -0.9%
87 | CCOc1ccc(N(CC(=O)NCc2cccs2)S(=O)(=O)c2c(C)noc2C)cc1 | -1.7%
88 | CCCCN(CC)C(=O)c1ccc(Cl)c(Cl)c1 | -3.6%
89 | COc1ccccc1NC(=O)COc1ccc(C(=O)OCC(=O)N2CCCC2=O)cc1OC | -27.1%
90 | COC(=O)c1ccc(C(=O)OC)c(NS(C)(=O)=O)c1 | -2.8%
91 | O=C(Nc1nccs1)c1nc(-c2ccccc2)n(-c2ccccc2)n1 | 76.3% (active)
92 | O=C(Nc1ccc(-c2nc3ncccc3o2)cc1)c1ccco1 | -8.5%
93 | Cc1ccc2c(c1)[nH]c1c(N3CCN(Cc4ccccc4)CC3)ncnc12 | 107% (active)
94 | N#Cc1c(-c2ccco2)nc(SCC(=O)Nc2cccc(Cl)c2)[nH]c1=O | 17.5%
95 | COc1cc(Cl)c(C)cc1NC(=O)CSc1nnc(-c2ccccn2)n1Cc1ccco1 | -4.6%
96 | COc1ccc(C2C(C(C)=O)=C(O)C(=O)N2C)c(OC)c1 (configuration not stated) | 18.5%
97 | CC1CCN(C(=O)c2ccc(COc3ccccc3Cl)o2)CC1 | -8.5%
